# Results published in the supplement of paper PMC8728848.
# This is one part of a sample in which the strongest signals are shown more often than they occur.
# Tests used:
# Assay in all cases: glycan array binding signal (z-score within array); higher = stronger binding
# Conditions in all cases: glycan notation: IUPAC condensed, linker removed
# [1] = target: Fuc(a1-2)Gal(b1-3)GalNAc(a1-3)[Fuc(a1-2)]Gal(b1-4)GlcNAc
# Method in brief: (§1)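 From the Consortium for Functional Glycomics database, 3228 arrays were curated, keeping only those whose protein sequence was available. Binding is given as a within-array Z-score averaged across arrays sharing a protein sequence and across linkers. Negative Z-scores can be read as non-binding.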
# [2] = target: Fuc(a1-2)Gal(b1-4)GlcNAc(b1-2)[Fuc(a1-2)Gal(b1-4)GlcNAc(b1-4)]Man(a1-3)[Fuc(a1-2)Gal(b1-4)GlcNAc(b1-2)Man(a1-6)]Man(b1-4)GlcNAc(b1-4)GlcNAc
# Method in brief: as §1
# [3] = target: Fuc(a1-2)Gal6S(b1-3)GlcNAc6S
# Method in brief: as §1
# [4] = target: Fuc(a1-2)[Gal(a1-3)]Gal(b1-4)[Fuc(a1-3)]GlcNAc(b1-3)GalNAc
# Method in brief: as §1
# [5] = target: Fuc(a1-2)[GalNAc(a1-3)]Gal(b1-4)[Fuc(a1-3)]GlcNAc(b1-3)GalNAc
# Method in brief: as §1
# [6] = target: Fuc(a1-3)[Gal(b1-4)]GlcNAc(b1-4)Gal(b1-4)[Fuc(a1-3)]GlcNAc
# Method in brief: as §1
# Gal(a1-2)Gal = target: Gal(a1-2)Gal
# Method in brief: as §1
# Gal(a1-3)Gal(b1-3)GlcNAc = target: Gal(a1-3)Gal(b1-3)GlcNAc
# Method in brief: as §1
# [7] = target: Gal(a1-4)Gal(b1-3)GlcNAc(b1-2)Man(a1-3)[Gal(a1-4)Gal(b1-3)GlcNAc(b1-2)Man(a1-6)]Man(b1-4)GlcNAc(b1-4)GlcNAc
# Method in brief: as §1
# [8] = target: Gal(b1-3)GalNAc(a1-3)[Fuc(a1-2)]Gal(b1-4)GlcNAc
# Method in brief: as §1
# [9] = target: Gal(b1-3)GalNAc(b1-4)Gal(b1-4)Glc
# Method in brief: as §1
# [10] = target: Gal(b1-3)GlcNAc(b1-3)Gal(b1-4)GlcNAc(b1-3)Gal(b1-4)GlcNAc(b1-2)[Gal(b1-3)GlcNAc(b1-3)Gal(b1-4)GlcNAc(b1-3)Gal(b1-4)GlcNAc(b1-6)]Man(a1-6)[Gal(b1-3)GlcNAc(b1-3)Gal(b1-4)GlcNAc(b1-3)Gal(b1-4)GlcNAc(b1-2)Man(a1-3)]Man(b1-4)GlcNAc(b1-4)[Fuc(a1-6)]GlcNAc
# Method in brief: as §1
# [11] = target: Gal(b1-4)GlcNAc(b1-3)Gal(b1-4)GlcNAc(b1-2)Man(a1-3)[Gal(b1-4)GlcNAc(b1-3)Gal(b1-4)GlcNAc(b1-2)Man(a1-6)]Man(b1-4)GlcNAc(b1-4)GlcNAc
# Method in brief: as §1
# [12] = target: Gal(b1-4)GlcNAc(b1-3)Gal(b1-4)GlcNAc(b1-3)Gal(b1-4)GlcNAc(b1-3)Gal(b1-4)GlcNAc(b1-3)Gal(b1-4)GlcNAc(b1-2)[Gal(b1-4)GlcNAc(b1-3)Gal(b1-4)GlcNAc(b1-3)Gal(b1-4)GlcNAc(b1-3)Gal(b1-4)GlcNAc(b1-3)Gal(b1-4)GlcNAc(b1-6)]Man(a1-6)[Gal(b1-4)GlcNAc(b1-3)Gal(b1-4)GlcNAc(b1-3)Gal(b1-4)GlcNAc(b1-3)Gal(b1-4)GlcNAc(b1-3)Gal(b1-4)GlcNAc(b1-2)Man(a1-3)]Man(b1-4)GlcNAc(b1-4)[Fuc(a1-6)]GlcNAc
# Method in brief: as §1
# [13] = target: Gal(b1-4)GlcNAc(b1-6)Gal(b1-4)GlcNAc
# Method in brief: as §1
# Gal3S(b1-4)GlcNAc = target: Gal3S(b1-4)GlcNAc
# Method in brief: as §1
# Gal3S6S(b1-4)GlcNAc6S = target: Gal3S6S(b1-4)GlcNAc6S
# Method in brief: as §1
# Gal4S(b1-4)GlcNAc = target: Gal4S(b1-4)GlcNAc
# Method in brief: as §1
# Gal6P(b1-4)GlcNAc = target: Gal6P(b1-4)GlcNAc
# Method in brief: as §1
# Gal6S(b1-3)GlcNAc6S = target: Gal6S(b1-3)GlcNAc6S
# Method in brief: as §1
# Gal6S(b1-4)GlcNAc6S = target: Gal6S(b1-4)GlcNAc6S
# Method in brief: as §1
# [14] = target: GalNAc(b1-4)GlcNAc(b1-2)Man
# Method in brief: as §1
# [15] = target: GalNAc3S(b1-4)[Fuc(a1-3)]GlcNAc
# Method in brief: as §1
# GalNAc4S6S(b1-4)GlcNAc = target: GalNAc4S6S(b1-4)GlcNAc
# Method in brief: as §1
# [16] = target: Glc(a1-6)Glc(a1-6)Glc(a1-6)Glc
# Method in brief: as §1
# Glc(b1-6)Glc = target: Glc(b1-6)Glc
# Method in brief: as §1
# [17] = target: GlcNAc(a1-4)Gal(b1-4)GalNAc
# Method in brief: as §1
# [18] = target: GlcNAc(b1-2)Gal(b1-3)GalNAc
# Method in brief: as §1
# [19] = target: GlcNAc(b1-3)Gal(b1-4)GlcNAc(b1-2)[GlcNAc(b1-3)Gal(b1-4)GlcNAc(b1-6)]Man(a1-6)[GlcNAc(b1-3)Gal(b1-4)GlcNAc(b1-2)Man(a1-3)]Man(b1-4)GlcNAc(b1-4)GlcNAc
# Method in brief: as §1
# [20] = target: GlcNAc(b1-3)Gal(b1-4)GlcNAc(b1-3)Gal(b1-4)GlcNAc(b1-2)[GlcNAc(b1-3)Gal(b1-4)GlcNAc(b1-3)Gal(b1-4)GlcNAc(b1-6)]Man(a1-6)[GlcNAc(b1-3)Gal(b1-4)GlcNAc(b1-3)Gal(b1-4)GlcNAc(b1-2)Man(a1-3)]Man(b1-4)GlcNAc(b1-4)[Fuc(a1-6)]GlcNAc
# Method in brief: as §1
binder,measurement,setting,value
"MFG-E8 (Mus musculus), P21956 (protein) MQVSRVLAALCGMLLCASGLFAASGDFCDSSLCLNGGTCLTGQDNDIYCLCPEGFTGLVCNETERGPCSPNPCYNDAKCLVTLDTQRGDIFTEYICQCPVGYSGIHCETETNYYNLDGEYMFTTAVPNTAVPTPAPTPDLSNNLASRCSTQLGMEGGAIADSQISASSVYMGFMGLQRWGPELARLYRTGIVNAWTASNYDSKPWIQVNLLRKMRVSGVMTQGASRAGRAEYLKTFKVAYSLDGRKFEFIQDESGGDKEFLGNLDNNSLKVNMFNPTLEAQYIKLYPVSCHRGCTLRFELLGCELHGCSEPLGLKNNTIPDSQMSASSSYKTWNLRAFGWYPHLGRLDNQGKINAWTAQSNSAKEWLQVDLGTQRQVTGIITQGARDFGHIQYVASYKVAHSDDGVQWTVYEEQGSSKVFQGNLDNNSHKKNIFEKPFMARYVRVLPVSWHNRITLRLELLGC",glycan array binding signal (z-score),[1],0.179
same,glycan array binding signal (z-score),[2],0.01
same,glycan array binding signal (z-score),[3],8.57
same,glycan array binding signal (z-score),[4],2.33
same,glycan array binding signal (z-score),[5],1.65
same,glycan array binding signal (z-score),[6],-0.206
same,glycan array binding signal (z-score),Gal(a1-2)Gal,0.39
same,glycan array binding signal (z-score),Gal(a1-3)Gal(b1-3)GlcNAc,-0.404
same,glycan array binding signal (z-score),[7],-0.165
same,glycan array binding signal (z-score),[8],-0.266
same,glycan array binding signal (z-score),[9],-0.553
same,glycan array binding signal (z-score),[10],0.221
same,glycan array binding signal (z-score),[11],2.48
same,glycan array binding signal (z-score),[12],-0.342
same,glycan array binding signal (z-score),[13],-0.115
same,glycan array binding signal (z-score),Gal3S(b1-4)GlcNAc,-0.46
same,glycan array binding signal (z-score),Gal3S6S(b1-4)GlcNAc6S,2.81
same,glycan array binding signal (z-score),Gal4S(b1-4)GlcNAc,-0.4
same,glycan array binding signal (z-score),Gal6P(b1-4)GlcNAc,1.22
same,glycan array binding signal (z-score),Gal6S(b1-3)GlcNAc6S,3.04
same,glycan array binding signal (z-score),Gal6S(b1-4)GlcNAc6S,2.98
same,glycan array binding signal (z-score),[14],-0.038
same,glycan array binding signal (z-score),[15],0.832
same,glycan array binding signal (z-score),GalNAc4S6S(b1-4)GlcNAc,9.76
same,glycan array binding signal (z-score),[16],-0.038
same,glycan array binding signal (z-score),Glc(b1-6)Glc,2.4
same,glycan array binding signal (z-score),[17],5.5
same,glycan array binding signal (z-score),[18],0.853
same,glycan array binding signal (z-score),[19],-0.881
same,glycan array binding signal (z-score),[20],-0.08
